According to PubChem BioAssay (NCATS):
Results filed as inconclusive are left out. Where a call stands in place of a potency, no number is given. Calls of active or inactive are those of the source. Calls come from the whole dose curve; as a rule, active = well fitted cell-killing curve with a large enough effect; inconclusive = small, poorly fitted or top-dose-only effect; inactive = no such curve, though single readings can be large or run the other way.

Assay: qHTS of pediatric cancer cell lines to identify multiple opportunities for drug repurposing: Primary screen for SK-N-MC cells (AID 1347093)
Settings: SK-N-MC viability, CellTiter-Glo luminescence, 48 h; series mostly up to 46 µM
Description: Drug repurposing or repositioning has been offered as a strategy for drug development in oncology programs. This approach has special potential for childhood cancers and other rare or orphan diseases, where the expected return on new drug development has been a disincentive to pharmaceuticals.
In this project we exploit the poly-pharmacology of drugs to discover new indications via phenotypic screening of a panel of 19 well-characterized cell lines derived from solid tumors seen in children and adolescents. The goal is to identify approved drugs with previously unrecognized anticancer properties that has the potential to reveal new mechanisms and biological processes involved in carcinogenesis or drug resistance. We employed a titration-based paradigm (quantitative high-throughput screening or qHTS), where all compounds were tested at multiple concentrations for their effect on cell viability. Concentration-response curves (CRCs) were derived directly from the primary screen, and both potency and efficacy values were used to identify compounds with robust bioactivity profiles. We screened the NIH Chemical Genomics Center (NCGC) Pharmaceutical Collection (NPC) and Mechanism Interrogation Plate (MIPE) small molecule collections of approved and investigational compounds against these cell lines; and measured metabolically active cells after 48 hours of compound treatment as a proxy for cell viability.
Assay Submitter: Nathalia J. Martinez, National Center for Advancing Translational Sciences, National Institutes of Health, Rockville, MD, USA; email: natalia.martinez@nih.gov
[1] Shen, M et al. Quantitative high-throughput phenotypic screening of pediatric cancer cell lines identifies multiple opportunities for drug repurposing. Oncotarget 2017 Dec 19;9(4):4758-4772. PMID 29435139.
The cells were obtained from University of North Carolina (UNC), Pediatric Preclinical Testing Program (PPT), and Coriell Institute (CI).
qHTS cell viability assay:
Cells were assayed in growth media at a density of 500-1,000 cells/well. Five microliters of cells were dispensed into 1,536-well, white, solid-bottom, TC-treated plates (Greiner Bio One) using a multidrop dispenser and incubated at 37 degrees C, 5% CO2, under a humidified atmosphere for 5 hours. Twenty-three nanoliters of compounds and controls (neutral control DMSO or positive control bortezomib at final concentration of 2.3 µM) were subsequently transferred by Kalypsys pintool. For primary screens, the MIPE collection was tested at 11-point dilutions (final concentrations range from 0.78 nM to 46 µM) and the NPC collection at 8-point dilutions (final concentrations range from 0.59nM to 46 µM). Compounds tested in follow-up screens were assayed at 11-point dilutions. Cells were incubated for 48 hours, followed by addition of 3 uL of CellTiter-Glo (Promega). After a 15 min incubation at room temperature, samples were analyzed for luminescence intensity using a ViewLux High-throughput CCD imager equipped with clear filters.
Potency is the fitted concentration of half-maximal effect.

Q: For `CC[C@H]1C=CC=CC[C@@H](C)[C@H](O)[C@@](C)(O)C(=O)[C@@H](C)[C@H](O)[C@@H](C)C(=O)[C@@H](C)[C@H](O)[C@@H](C)C=CC(=O)O[C@@H]2[C@@H](C)[C@H](CC1)O[C@]1(CC[C@H](C)[C@H](C[C@@H](C)O)O1)[C@H]2C`, which Potency is on record?
A: 0.0033 µM (active)

Q: For `CC(C)N(CCNC(=O)CN1CCCC1=O)C(C)C`, which Potency is on record?
A: inactive

Q: For `CCCCOC(=O)c1ccccc1C(=O)OCc1ccccc1`, which Potency is on record?
A: inactive

Q: With `O=C(O)C(Cl)Cl` as the compound, how does the Potency read?
A: inactive

Q: Which Potency does the source give for `OCCCBr` here?
A: inactive

Q: For `COc1cccc2c1[C@]13CCN(CC4CC4)[C@H](C2)[C@]1(OC)CCC(=O)C3`, which Potency is on record?
A: inactive

Q: For `CC(C)N[C@@H]1CCn2c(=O)[nH]c3cccc(c32)[C@@H]1O`, which Potency is on record?
A: 1.05 µM (active)

Q: For `CCCCCC[C@H]1C(=O)O[C@H](C)[C@H](NC(=O)c2cccc(NC=O)c2O)C(=O)O[C@@H](C)[C@@H]1OC(=O)CC(C)C`, which Potency is on record?
A: 0.0469 µM (active)

Q: With `COC(=O)c1cncn1C(C)c1ccccc1` (stereo not given) as the compound, how does the Potency read?
A: inactive

Q: Which Potency does the source give for `C[C@@H]1CC[C@@]2(OC1)O[C@H]1C[C@H]3[C@@H]4CC=C5C[C@@H](O[C@@H]6O[C@H](CO)[C@@H](O[C@@H]7O[C@@H](C)[C@H](O)[C@@H](O)[C@@H]7O)[C@H](O)[C@@H]6O[C@@H]6O[C@@H](C)[C@H](O)[C@@H](O)[C@@H]6O)CC[C@]5(C)[C@@H]4CC[C@]3(C)[C@@H]1[C@H]2C` here?
A: 1.32 µM (active)

Q: For `Nc1ccc(Sc2ccc(N)cc2)cc1`, which Potency is on record?
A: inactive

Q: Which Potency does the source give for `COc1ccc(C(c2ccc(OC)cc2)C(Cl)(Cl)Cl)cc1` here?
A: 42.8 µM (active)

Q: With `C=CCC1=C(C)C(OC(=O)C2C(C=C(C)C)C2(C)C)CC1=O` (stereo not given) as the compound, how does the Potency read?
A: 38.6 µM (active)

Q: With `O=C(N[C@@H](COc1ccc2[nH]c(=O)[nH]c2c1)c1ccccc1)c1cccn(Cc2ccc(F)c(F)c2)c1=O` as the compound, how does the Potency read?
A: 18.7 µM (active)

Q: With `CC1(C)CC/C(=C/c2ccc(Cl)cc2)C1(O)Cn1cncn1` (stereo not given) as the compound, how does the Potency read?
A: inactive

Q: Which Potency does the source give for `Nc1ccc([N+](=O)[O-])cc1` here?
A: inactive

Q: Which Potency does the source give for `Oc1ccc2c3c1O[C@H]1[C@@H](O)C=C[C@H]4[C@@H](C2)NCC[C@@]341` here?
A: inactive

Q: With `COc1cc2cc(c1Cl)N(C)C(=O)C[C@H](OC(=O)C(C)C)[C@]1(C)O[C@H]1[C@H](C)[C@@H]1C[C@@](O)(NC(=O)O1)[C@H](OC)C=CC=C(C)C2` as the compound, how does the Potency read?
A: 0.001 µM (active)

Q: With `CCCC[N+]1(C)[C@H]2CC(OC(=O)[C@H](CO)c3ccccc3)C[C@H]1[C@H]1O[C@H]12` (stereo not given in full) as the compound, how does the Potency read?
A: inactive

Q: With `O=S(=O)(O)C(F)(F)C(F)(F)C(F)(F)C(F)(F)C(F)(F)C(F)(F)C(F)(F)C(F)(F)F` as the compound, how does the Potency read?
A: inactive

Q: With `Oc1ccc2c3c1O[C@H]1c4[nH]c5c(c4C[C@@]4(O)[C@@H](C2)N(CC2CC2)CC[C@]314)C[C@@]1(O)[C@H]2Cc3ccc(O)c4c3[C@@]1(CCN2CC1CC1)[C@H]5O4` as the compound, how does the Potency read?
A: inactive

Q: For `CCNC(=O)CC1N=C(c2ccc(Cl)cc2)c2cc(OC)ccc2-n2c(C)nnc21` (stereo not given), which Potency is on record?
A: 2.96 µM (active)

Q: For `CC(N[C@H]1C[C@H]1c1ccccc1)c1ccc2c(c1)OCCO2` (stereo not given in full), which Potency is on record?
A: inactive

Q: For `CSCC[C@@H](NC(=O)[C@@H](Cc1ccccc1)NC(=O)CNC(=O)CNC(=O)[C@@H](N)Cc1ccc(O)cc1)C(=O)O`, which Potency is on record?
A: inactive

Q: For `CC(C)(C)C(O)C(Oc1ccc(Cl)cc1)n1cncn1` (stereo not given), which Potency is on record?
A: 0.001 µM (active)

Q: With `CC1=C(O)C(=O)C=C2C1=CC=C1[C@@]2(C)CC[C@@]2(C)[C@@H]3C[C@](C)(C(=O)O)CC[C@]3(C)CC[C@]12C` as the compound, how does the Potency read?
A: 0.833 µM (active)

Q: For `Nc1ccc(Cl)cc1N`, which Potency is on record?
A: inactive

Q: For `CCOC(=O)c1cncn1[C@H](C)c1ccccc1`, which Potency is on record?
A: inactive

Q: Which Potency does the source give for `CC(O)CN1CCN(CC(=O)[O-])CCN(CC(=O)[O-])CCN(CC(=O)[O-])CC1.[Gd+3]` (stereo not given) here?
A: inactive

Q: For `CC(=Cc1csc(C)n1)[C@@H]1C[C@H]2O[C@@H]2CCC[C@H](C)[C@@H](O)[C@@H](C)C(=O)C(C)(C)[C@@H](O)CC(=O)O1`, which Potency is on record?
A: 0.001 µM (active)

Q: For `COCCOCCO`, which Potency is on record?
A: inactive

Q: With `CCCN(CCC)c1c([N+](=O)[O-])cc(S(N)(=O)=O)cc1[N+](=O)[O-]` as the compound, how does the Potency read?
A: 38.6 µM (active)

Q: With `O=c1[nH]c2ccc(Cl)cc2c(N[C@@H]2CN3CCC2CC3)c1-c1nc2ccccc2[nH]1` as the compound, how does the Potency read?
A: 0.0332 µM (active)

Q: Which Potency does the source give for `C[C@]12CC[C@H]3[C@@H](CCC4=CC(=O)CC[C@@]43C)[C@H]1CC[C@H]2OC(=O)CCC1CCCC1` here?
A: 11.8 µM (active)

Q: For `CC(C)(O)C(=O)Nc1ccc([N+](=O)[O-])c(C(F)(F)F)c1`, which Potency is on record?
A: 0.935 µM (active)

Q: Which Potency does the source give for `Cc1nc(-c2ccc(-c3ccc(C(=O)N4CCc5cc6c(cc54)C4(CCN(C)CC4)CO6)cc3)c(C)c2)no1` here?
A: inactive

Q: For `Cc1c(N)nc([C@H](CC(N)=O)NC[C@@H](N)C(N)=O)nc1C(=O)N[C@H](C(=O)N[C@@H](C)[C@H](O)[C@@H](C)C(=O)N[C@@H](C(=O)NCCc1nc(-c2nc(C(=O)NCCC[S+](C)C)cs2)cs1)[C@@H](C)O)C(O[C@H]1O[C@H](CO)[C@H](O)[C@@H](O)[C@@H]1O[C@H]1O[C@H](CO)[C@@H](O)[C@H](OC(N)=O)[C@H]1O)c1cnc[nH]1` (stereo not given in full), which Potency is on record?
A: 0.833 µM (active)

Q: With `NC1CC1c1ccccc1` (stereo not given) as the compound, how does the Potency read?
A: inactive

Q: With `CO/C=C(/C(=O)OC)c1ccccc1Oc1cc(Oc2ccccc2C#N)ncn1` as the compound, how does the Potency read?
A: 17.2 µM (active)

Q: For `CCC(=O)OC1CCC2C3CCC4=CC(=O)CC[C@@]4(C)C3CC[C@]12C` (stereo not given in full), which Potency is on record?
A: 9.35 µM (active)
